Vif-A3G inh: Vif-A3G binding inhibition; 410,000 compounds, 0.076% hits; Potency, µM (titrated, usually from 46.1 µM), without a hit: at the highest dose activity, negative = active, usual class: inhibitors; HeLa A3G-eYFP + Vif (tagged APOBEC3G with the HIV-1 protein that degrades it), YFP fluorescence, overnight; Q9HC16; also: potency is read from the fitted curve at half-maximal effect; % is scaled to controls: 0 for no effect and ±100 for the full control effect; nearly all actives have a fitted effect of over 60% in size
Target sequence (Q9HC16 whole entry, looked up): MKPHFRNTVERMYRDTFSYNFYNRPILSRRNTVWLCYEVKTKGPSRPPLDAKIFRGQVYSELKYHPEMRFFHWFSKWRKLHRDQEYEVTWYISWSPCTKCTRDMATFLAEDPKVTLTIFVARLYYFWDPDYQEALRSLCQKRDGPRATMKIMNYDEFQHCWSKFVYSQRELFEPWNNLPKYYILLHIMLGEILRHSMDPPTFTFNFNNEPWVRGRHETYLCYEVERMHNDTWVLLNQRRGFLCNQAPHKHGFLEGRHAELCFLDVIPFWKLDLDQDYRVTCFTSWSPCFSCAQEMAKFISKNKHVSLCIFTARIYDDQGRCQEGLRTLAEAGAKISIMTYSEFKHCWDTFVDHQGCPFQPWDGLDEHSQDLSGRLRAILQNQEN
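Read-out is eYFP fluorescence (Ex 488/Em 500-530) from Vif-expressing HeLa A3G-eYFP cells; more signal means A3G escaped Vif-mediated degradation. Cells plated overnight, compound pinned in, incubated overnight at 37 deg C.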
Vif-APOBEC3F blk: Vif-A3F binding inhibition; 390,000 compounds, 0.2% hits; Potency, µM (series often up to 46.1 µM), for inactives: at the highest dose activity, negative = active; AID 602313; HeLa A3F-eYFP + Vif (tagged APOBEC3F with the HIV-1 protein that degrades it), YFP fluorescence increase; also: potency is read from the fitted curve at half-maximal effect; % of control where 0% means no effect; nearly all actives have a fitted effect of over 65% in size
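HeLa cells stably expressing A3F-eYFP plus Vif, plated and incubated overnight at 37 deg C, then exposed to compounds overnight at 37 deg C. Blocked degradation read as raised yellow fluorescence (Ex 488/Em 500-530).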
Epigenetic derep: regulators of epigenetic silencing causing reporter derepression in mouse cells; murine LDR cells, GFP reporter derepression, 30 h; Potency, µM (highest dose often 53.9 µM), without a hit: at the highest dose GFP activation, usual class: activators; 280,000 compounds, 0.2% hits; also: potency is read from the fitted curve at half-maximal effect; % of control where 0% means no effect; nearly all actives have a fitted effect of over 60% in size
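Reporter derepression read as number of fluorescent GFP-positive objects, 20-120 um in size, counted by laser-scanning cytometer. Mouse LDR line with an epigenetically silenced CMV-GFP locus; compound incubation 30 h, 37 C.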
Anesthetic bind: binds horse apoferritin like a general anesthetic. P02791. apoferritin/1-aminoanthracene competitive binding, fluorescence. Potency, µM (series often up to 77.5 µM), for inactives: at the highest dose activity change, negative = displacement, usual class: inhibitors. 350,000 compounds, 0.074% hits. AID 485281; also: potency is read from the fitted curve at half-maximal effect; % is scaled to controls: 0 for no effect and ±100 for the full control effect; nearly all actives have a fitted effect of over 20% in size
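Apoferritin-based anesthetic binding model; compound displacement of fluorescent 1-AMA measured as endpoint fluorescence after 10 minutes at room temperature, scaled to free-ligand and complex controls.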
LDHA block: blocks human lactate dehydrogenase A. 480,000 compounds, 0.15% hits. P00338. purified LDHA, NADH/diaphorase-resazurin fluorescence; stronger effect = lower value. activity change, % (values are at about 110 or 230 µM); in the data active = activity change below about -30%; inconclusive = mostly about -25% to -30%;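 also: plate controls were DMSO wells for no effect and wells without enzyme for full effect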
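Enzyme activity of human lactate dehydrogenase 5 (2 nM; 0.06 mM NADH, 0.2 mM pyruvate, 5 min, RT) is measured via a resazurin/diaphorase fluorescence readout of residual NADH.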
Starred values were filed as active, the others as inactive; u = inconclusive; x = no result shown; ! = a repeat was not active. Only some compounds are listed: those with a hit (about 0.49% of all), similar ones and a draw of the others. Unless noted, calls follow the shape of the dose curve; as a rule, active = well fitted curve in the direction sought with a large enough effect; inconclusive = small, poorly fitted or top-dose-only effect, or another doubt; inactive = no such curve, though single readings can be large; an effect the other way counts as inactive or inconclusive.

SMILES	Vif-A3G inh	Vif-APOBEC3F blk	Epigenetic derep	Anesthetic bind	LDHA block
O=C(O)CC1C(=O)OCN1C(=O)OCc1ccccc1 (configuration not stated)	-6%	-6%	-1%	-4%	0
CC1(COS(N)(=O)=O)CCCCC1	0%	-1%	x	5.6µM*	-7
CCOc1ccc(C(=O)COC(=O)Cc2n[nH]c(=O)c3ccccc23)cc1	8.9µM*	8%	x	x	-3
COc1cc(NC(=O)CSc2nc(Cl)nc3nc[nH]c23)cc(OC)c1	x	x	x	x	1
Cc1ccc(S(=O)c2ccc([N+](=O)[O-])c3nonc23)cc1 (configuration not stated)	u	22µM*	x	x	17
Cc1ccc[n+](CC(=O)N2CCCCC2)c1C	4%	-2%	-3%	4%	9
COCCN(C(=O)C1CCN(C(=O)c2ccccc2C)CC1)c1c(N)n(CC(C)C)c(=O)[nH]c1=O	0%	6%	x	x	-47*
COc1cc(C(=S)N2CCOCC2)ccc1OS(=O)(=O)c1ccccc1[N+](=O)[O-]	0%	1%	0%	2%	-3
Cc1ccc2c(C)nc(Nc3nc(CSc4nc5ccccc5[nH]4)cc(=O)[nH]3)nc2c1	-1%	1%	35µM*	-19%	2
COc1cc2c(cc1OC)C1=CC(=O)C(=O)N1C(C)(C)C2	7.1µM*	u	1%	-21%	4
CCOCc1cc(CN2CCN(c3cccc(Cl)c3)CC2)c(O)c2ncccc12	4%	3%	3.5µM*	-17%	4
CCCCCCc1cc2cc(-c3nnc(-c4cc(OC)c(OC)c(OC)c4)o3)c(=O)oc2cc1O	u	u	4%	34%	-11
Cc1noc(NS(=O)(=O)c2ccc(NC(=O)CC34CC5CC(CC(Br)(C5)C3)C4)cc2)c1C	-7%	x	0%	-12%	-46*
CCOC(=O)CN(Cc1cccs1)CC1CCCO1 (configuration not stated)	x	x	x	x	-20
CC(C)(C)OC(=O)N/N=C\c1ccc(OC(=O)c2cccs2)cc1	-1%	2%	-2%	-14%	-3
NC(=O)CC(NC(=O)Cc1ccc(Br)cc1)c1ccc(NCc2ccc(F)cc2)c([N+](=O)[O-])c1 (configuration not stated)	u	11µM*	u	3%	-2
Clc1ccc(C2=NN(c3ccccc3)C(c3ccco3)C2)cc1 (configuration not stated)	0%	0%	2%	52%	-1
NC(=O)C1CCN(C(=O)c2ccc(NS(=O)(=O)c3ccc(F)cc3)cc2)CC1	-10%	1%	x	x	-6
COCCN(C(=S)Nc1ccccc1OC)C1CCN(C(C)=O)CC1	0%	0%	1%	5%	0
C[n+]1cc(C(=O)N2CCCCC2)ccc1/C=C/c1c[nH]c2ccccc12	11µM*	u	13%	5%	6
Cc1ccc(-n2nc3c(SCCN4CCOCC4)nnc(C)c3c2C)cc1	u	25µM*	0%	-20%	-11
CCOc1ccccc1CN1CCCCCC1c1sccc1C (configuration not stated)	x	x	x	x	-31*
COc1cc(CCc2ccccc2)c(C(=O)O)c(O)c1C/C=C(/C)CCC=C(C)C	-10%	7%	x	x	-38*
CCOC(=O)c1ccc(NC(=O)CSc2nc(-c3ccc(OC)cc3)cc(C(F)(F)F)c2C#N)cc1	u	25µM*	u	1%	-1
Cc1ncc(-c2ccc(C)c(S(=O)(=O)Nc3cccc(Cl)c3C)c2)o1	x	x	x	x	-3
NC(=O)c1ccc(-n2nnnc2SCC(=O)Nc2ccc(F)cc2)cc1	-3%	-10%	x	-9%	-9
CCOC(=O)C1=C(Cc2ccc(Cl)cc2)C(=O)c2ccccc2C1=O	u	28µM*	8%	u	32
Cc1noc(C)c1C(=O)OCC(=O)Nc1ccccc1SCC#N	-19%	22µM*	x	x	1
COc1ccc(S(=O)(=O)N2CCOC2CNC(=O)C(=O)NCCc2ccccc2)cc1OC (configuration not stated)	0%	-3%	x	-14%	-13
